# Measured values from the supplement of paper PMC8728848.
# This excerpt belongs to a sample that is enriched for the strongest signals.
# B1: GST Gap3 (Streptococcus parasanguinis) (protein)
# chain: MTKQLISEIYWNEIRKGENYLYGSQIKFQEDLVNFYNPQLASGKPIVTFKSRTNYQGDRHSPDLPILIQGNRYLLEYQIDAVPANSFFLQLDFFNRQAEQIESIVLRNSGESFIFPKDTFTYTLTLMSAGCQSVTYQKFMIYDINDEEKKNHIVENRYLRELLPKDLDLVKNLIEYI
# Assays:
# Assay in all cases: glycan array binding signal (z-score within array); higher = stronger binding
# Settings in all cases: glycan notation: IUPAC condensed, linker removed
# Glc(b1-4)Glc = molecular target: Glc(b1-4)Glc
# How it was run: (§1)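 Glycan array data were curated from 3228 arrays in the Consortium for Functional Glycomics database and kept only where the protein sequence was available. Glycan names were converted to IUPAC-condensed notation, and columns mapping to the same glycan were averaged. The binding signal is a within-array Z-score, averaged across arrays of the same protein sequence at different concentrations or buffers and across linkers. Negative Z-scores can be read as non-binding.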
# [1] = molecular target: GlcNAc(a1-3)Gal(b1-4)GlcNAc
# How it was run: as §1
# [2] = molecular target: GlcNAc(a1-4)Gal(b1-4)GlcNAc(b1-3)Gal(b1-4)[Fuc(a1-3)]GlcNAc(b1-3)Gal(b1-4)[Fuc(a1-3)]GlcNAc
# How it was run: as §1
# [3] = molecular target: GlcNAc(a1-6)Gal(b1-4)GlcNAc
# How it was run: as §1
# [4] = molecular target: GlcNAc(b1-3)Gal(b1-4)GlcNAc(b1-2)[GlcNAc(b1-3)Gal(b1-4)GlcNAc(b1-6)]Man(a1-6)[GlcNAc(b1-3)Gal(b1-4)GlcNAc(b1-2)Man(a1-3)]Man(b1-4)GlcNAc(b1-4)GlcNAc
# How it was run: as §1
# [5] = molecular target: GlcNAc(b1-3)Gal(b1-4)GlcNAc(b1-3)Gal(b1-4)GlcNAc(b1-2)Man(a1-3)[GlcNAc(b1-3)Gal(b1-4)GlcNAc(b1-3)Gal(b1-4)GlcNAc(b1-2)Man(a1-6)]Man(b1-4)GlcNAc(b1-4)[Fuc(a1-6)]GlcNAc
# How it was run: as §1
# [6] = molecular target: GlcNAc(b1-3)Gal(b1-4)GlcNAc(b1-3)[GlcNAc(b1-3)Gal(b1-4)GlcNAc(b1-3)]GalNAc
# How it was run: as §1
# [7] = molecular target: GlcNAc6S(b1-3)Gal(b1-4)GlcNAc
# How it was run: as §1
# Man(a1-2)Man(a1-3)Man = molecular target: Man(a1-2)Man(a1-3)Man
# How it was run: as §1
# [8] = molecular target: Man(a1-2)Man(a1-6)[Man(a1-3)]Man(a1-6)[Man(a1-2)Man(a1-2)Man(a1-3)]Man
# How it was run: as §1
# [9] = molecular target: Man(a1-3)[Man(a1-6)]Man(a1-6)[Man(a1-3)]Man
# How it was run: as §1
# MurNAc(b1-4)GlcNAc = molecular target: MurNAc(b1-4)GlcNAc
# How it was run: as §1
# [10] = molecular target: Neu5Ac(a2-3)Gal(b1-3)GalNAc(b1-3)Gal(b1-4)GlcNAc
# How it was run: as §1
# [11] = molecular target: Neu5Ac(a2-3)Gal(b1-3)GlcNAc(b1-2)Man(a1-3)[Neu5Ac(a2-3)Gal(b1-3)GlcNAc(b1-2)Man(a1-6)]Man(b1-4)GlcNAc(b1-4)GlcNAc
# How it was run: as §1
# [12] = molecular target: Neu5Ac(a2-3)Gal(b1-3)[GlcNAc(b1-6)]GalNAc
# How it was run: as §1
# [13] = molecular target: Neu5Ac(a2-3)Gal(b1-4)GlcNAc(b1-2)Man(a1-3)[GlcNAc(b1-4)][Neu5Ac(a2-3)Gal(b1-4)GlcNAc(b1-2)Man(a1-6)]Man(b1-4)GlcNAc(b1-4)GlcNAc
# How it was run: as §1
# [14] = molecular target: Neu5Ac(a2-3)Gal(b1-4)GlcNAc(b1-2)Man(a1-3)[Neu5Ac(a2-3)Gal(b1-4)GlcNAc(b1-2)Man(a1-6)]Man(b1-4)GlcNAc(b1-4)[Fuc(a1-6)]GlcNAc
# How it was run: as §1
# [15] = molecular target: Neu5Ac(a2-3)Gal(b1-4)GlcNAc(b1-3)[Neu5Ac(a2-3)Gal(b1-4)GlcNAc(b1-6)]GalNAc
# How it was run: as §1
# [16] = molecular target: Neu5Ac(a2-3)Gal(b1-4)GlcNAc(b1-6)[Gal(b1-3)]GalNAc
# How it was run: as §1
# [17] = molecular target: Neu5Ac(a2-3)Gal(b1-4)[Fuc(a1-3)]GlcNAc(b1-3)Gal
# How it was run: as §1
# [18] = molecular target: Neu5Ac(a2-3)Gal(b1-4)[Fuc(a1-3)]GlcNAc(b1-6)[Neu5Ac(a2-3)Gal(b1-3)]GalNAc
# How it was run: as §1
# [19] = molecular target: Neu5Ac(a2-3)Gal6S(b1-4)[Fuc(a1-3)]GlcNAc
# How it was run: as §1
# Neu5Ac(a2-3)GalNAc = molecular target: Neu5Ac(a2-3)GalNAc
# How it was run: as §1
# [20] = molecular target: Neu5Ac(a2-6)Gal(b1-4)GlcNAc(b1-2)Man(a1-6)[GlcNAc(b1-2)Man(a1-3)]Man(b1-4)GlcNAc(b1-4)GlcNAc
# How it was run: as §1
# [21] = molecular target: Neu5Ac(a2-6)GlcNAc(b1-4)GlcNAc
# How it was run: as §1
# [22] = molecular target: Neu5Ac(a2-8)Neu5Ac(a2-8)Neu5Ac
# How it was run: as §1
# [23] = molecular target: Neu5Gc(a2-3)Gal(b1-4)GlcNAc
# How it was run: as §1
binder,measurement,setting,value
B1,glycan array binding signal (z-score),Glc(b1-4)Glc,-0.381
same,glycan array binding signal (z-score),[1],-0.406
same,glycan array binding signal (z-score),[2],2.24
same,glycan array binding signal (z-score),[3],0.544
same,glycan array binding signal (z-score),[4],3.45
same,glycan array binding signal (z-score),[5],0.269
same,glycan array binding signal (z-score),[6],-0.518
same,glycan array binding signal (z-score),[7],-0.145
same,glycan array binding signal (z-score),Man(a1-2)Man(a1-3)Man,-0.273
same,glycan array binding signal (z-score),[8],-0.335
same,glycan array binding signal (z-score),[9],-0.516
same,glycan array binding signal (z-score),MurNAc(b1-4)GlcNAc,-0.582
same,glycan array binding signal (z-score),[10],-0.123
same,glycan array binding signal (z-score),[11],-0.211
same,glycan array binding signal (z-score),[12],-0.638
same,glycan array binding signal (z-score),[13],-0.195
same,glycan array binding signal (z-score),[14],2.2
same,glycan array binding signal (z-score),[15],-0.511
same,glycan array binding signal (z-score),[16],-0.323
same,glycan array binding signal (z-score),[17],-0.462
same,glycan array binding signal (z-score),[18],3.62
same,glycan array binding signal (z-score),[19],0.06
same,glycan array binding signal (z-score),Neu5Ac(a2-3)GalNAc,-0.101
same,glycan array binding signal (z-score),[20],-0.269
same,glycan array binding signal (z-score),[21],-0.465
same,glycan array binding signal (z-score),[22],0.585
same,glycan array binding signal (z-score),[23],-0.209
